Experimental data as given in the supplement of paper PMC6555819.

Legend:
Test in all cases: PBM binding z-score (relative to random genomic background probes); higher = stronger binding; sequences stand for … in GC…GCGATTGACAGCGTAGAATGAAGG
[1] = tested on: PPARg:RXRa DBDmut IVT, anti-RXR (DBD mutation: RXRa K156A/R161A, NR concentration 270 nM, RXRa partner concentration 90 nM)
How it was run: (§1)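 The probes on custom Agilent 4×180K protein-binding microarrays were double-stranded, with 34-nt variable regions bearing direct-repeat seeds, single-nucleotide variants, half-site ablations and random human genomic background sequences. Incubation lasted 1 h with ligand-free nuclear receptor dimers in PBS pH 7.4, 2% milk, 0.02% Triton X-100, 1 mM DTT, 0.2 mg/mL BSA and 0.4 mg/ml salmon testes DNA. Antibodies against each partner (one per run) detected bound dimers, and fluorescence scans were regression-normalized. Binding z-scores take the random background probes as reference.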

[2] = tested on: PPARg:RXRa IVT, anti-PPARg (NR concentration 270 nM, RXRa partner concentration 90 nM)
How it was run: as §1

[3] = tested on: PPARg DBDmut:RXRa IVT, anti-PPARg (DBD mutation: PPARg1 K132A/R137A, NR concentration 270 nM, RXRa partner concentration 90 nM)
How it was run: as §1

[4] = tested on: PPARg DBDmut IVT, anti-PPARg (DBD mutation: PPARg1 K132A/R137A, NR concentration 270 nM)
How it was run: as §1

[5] = tested on: PPARg homodimer (NR concentration 180 nM)
How it was run: as §1

[6] = tested on: PXR:RXRa (NR concentration 270 nM, RXRa partner concentration 90 nM)
How it was run: as §1

[7] = tested on: PXR homodimer (NR concentration 270 nM)
How it was run: as §1

[8] = tested on: RARa:RXR (NR concentration 270 nM, RXRa partner concentration 90 nM)
How it was run: as §1

[9] = tested on: RARa homodimer (NR concentration 270 nM)
How it was run: as §1

[10] = tested on: RARb:RXRa (NR concentration 270 nM, RXRa partner concentration 90 nM)
How it was run: as §1

[11] = tested on: RARb homodimer (NR concentration 270 nM)
How it was run: as §1

[12] = tested on: RARg:RXRa (NR concentration 270 nM, RXRa partner concentration 90 nM)
How it was run: as §1

[13] = tested on: RARg homodimer (NR concentration 270 nM)
How it was run: as §1

[14] = tested on: RXRa DBDmut IVT, anti-RXR (DBD mutation: RXRa K156A/R161A, NR concentration 90 nM)
How it was run: as §1

[15] = tested on: RXRa homodimer (NR concentration 180 nM)
How it was run: as §1

[16] = tested on: THRa:RXRa (NR concentration 90 nM, RXRa partner concentration 90 nM)
How it was run: as §1

[17] = tested on: THRa homodimer (NR concentration 90 nM)
How it was run: as §1

[18] = tested on: VDR homodimer (NR concentration 270 nM)
How it was run: as §1

| Sequence | PBM binding z-score [1] | PBM binding z-score [2] | PBM binding z-score [3] | PBM binding z-score [4] | PBM binding z-score [5] | PBM binding z-score [6] | PBM binding z-score [7] | PBM binding z-score [8] | PBM binding z-score [9] | PBM binding z-score [10] | PBM binding z-score [11] | PBM binding z-score [12] | PBM binding z-score [13] | PBM binding z-score [14] | PBM binding z-score [15] | PBM binding z-score [16] | PBM binding z-score [17] | PBM binding z-score [18] |
| --- | --- | --- | --- | --- | --- | --- | --- | --- | --- | --- | --- | --- | --- | --- | --- | --- | --- | --- |
| CAATCTAGGTCAAAGGTCAAAGTCGAGCCAACCA | 8.91 | 9.32 | 3.79 | 6.44 | 3.41 | 6.92 | 1.82 | 8.3 | 1.8 | 5.89 | 5.31 | 8.93 | 7.21 | 2.92 | 10.3 | 4.99 | 2.3 | 2.73 |
| TCTTGTTGATCAAAGGTTAAGAAAGCCGAAGCCT | 1.8 | 2.11 | 1.32 | 0.442 | 1.36 | 1.74 | 0.07 | 2.31 | 0.624 | 2.04 | 1.89 | 1.64 | 1.11 | 0.76 | 2.64 | 1.58 | -0.291 | 0.435 |
| CTTAGTTGGTCAGGAGGTCACACACCGGATATGA | 3.35 | 4.3 | 1.44 | 1.09 | 3.81 | 4.37 | 1.79 | 4.74 | 3.28 | 3.83 | 4.33 | 5.21 | 4.53 | 1.06 | 4.99 | 3.67 | 2.65 | 2.74 |
| TAGCCTAGGTGATTGGGCCAGTATAGTACGCATC | 0.598 | 1.35 | -0.207 | -0.683 | -0.347 | -0.55 | -0.684 | -0.276 | -0.504 | -0.13 | -0.159 | -0.276 | -0.119 | -0.669 | -0.198 | -0.224 | -0.512 | -0.67 |
| TCTAGCTGGTCACGGAGGTCACACACGACGGGTA | 1.56 | 3.5 | 0.457 | 0.217 | 3.03 | 4.91 | 0.955 | 5.08 | 1.08 | 3.81 | 4.17 | 4.88 | 5.01 | 0.665 | 5.01 | 3.67 | 2.27 | 2.72 |
| CCTTACGGTTCACTGACAGGTTATAGCATTTGGA | 0.62 | 0.00685 | 0.829 | 0.643 | 1.64 | 2.14 | 0.911 | 2.41 | 1.71 | 1.16 | 1.26 | 3.49 | 0.922 | 3.31 | 2.05 | 1.53 | 0.708 | 2.95 |
| ATCGAAAGGTCGTGACGTGAGTATACAGAAAGGC | -0.00761 | 1.68 | 1.56 | 0.662 | 1.61 | 2.98 | 0.0582 | 3.7 | 0.369 | 3.74 | 2.18 | 4.37 | 3.53 | 0.904 | 4.94 | 2.15 | -0.269 | 0.662 |
| CACACTAGGTCAAAGGTCAAAGTCGAGCCAACCA | 8.09 | 8.84 | 5.62 | 4.09 | 7.33 | 7.4 | 2.74 | 9.26 | 4.38 | 5.87 | 5.42 | 9.01 | 7.38 | 3.45 | 10.4 | 4.85 | 2.4 | 4.12 |
